Hits are enriched below; roughly 1.3% of the tested compounds scored in any of these assays.
ALOX12 inh: Primary qHTS assay for inhibitors of human arachidonate 12S-lipoxygenase (ALOX12): Round 2; purified 12hLO, xylenol orange hydroperoxide absorbance; Potency, µM (doses to about 108 µM), for inactives: at the highest dose activity change, negative = inhibition, hits mostly inhibitors; actives 1.1% (n = 580,000); Polyunsaturated fatty acid lipoxygenase ALOX12 (Homo sapiens), P18054; further: potency means the concentration at half of the fitted maximal effect; on the % scale 0 is the no-effect control and ±100 the full control effect
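Hydroperoxide product was detected by ferrous iron/xylenol orange as the 573 to 405 nm absorbance ratio. Arachidonic acid at 40 uM (final) was turned over for 30 min at room temperature by 150 nM human 12hLO, pH 7.0 Hepes buffer, after 15 min compound preincubation.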
TRPML1 inh: qHTS for Inhibitors of the Human Mucolipin Transient Receptor Potential 1 (TRPML1). Mucolipin-1 (Homo sapiens), Q9GZU1. TRPML1-inducible cells, Ca2+ dye fluorescence, FDSS; stronger effect = lower value; inhibition of EC80 agonist-evoked calcium signal. activity change, negative = inhibition, % (concentration not given with the values). actives 0.02% (n = 390,000). AID 624415, 2012; in the data active means activity change below about -50%; inconclusive means between about -30% and that limit;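 further: stimulus is agonist 54-4 at its EC80 concentration; on the % scale 0 is the no-effect control and ±100 the full control effect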
Target sequence (Q9GZU1 whole entry, looked up): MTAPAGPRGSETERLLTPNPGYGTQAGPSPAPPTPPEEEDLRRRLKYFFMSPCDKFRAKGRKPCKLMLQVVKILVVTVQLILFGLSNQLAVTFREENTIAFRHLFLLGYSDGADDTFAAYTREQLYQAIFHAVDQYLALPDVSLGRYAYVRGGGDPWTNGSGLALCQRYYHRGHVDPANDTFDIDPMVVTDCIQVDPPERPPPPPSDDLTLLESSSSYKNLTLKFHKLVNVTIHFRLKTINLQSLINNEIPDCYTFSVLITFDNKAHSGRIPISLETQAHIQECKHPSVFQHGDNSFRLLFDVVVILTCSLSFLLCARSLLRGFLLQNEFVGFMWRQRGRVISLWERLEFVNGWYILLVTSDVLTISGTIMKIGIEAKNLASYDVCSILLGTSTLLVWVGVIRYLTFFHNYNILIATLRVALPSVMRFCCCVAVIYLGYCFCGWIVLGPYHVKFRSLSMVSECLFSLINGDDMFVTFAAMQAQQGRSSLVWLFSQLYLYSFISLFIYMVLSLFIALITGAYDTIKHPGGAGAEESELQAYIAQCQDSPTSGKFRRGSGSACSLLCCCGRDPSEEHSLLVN
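TRPML1-DL cells, Tet-induced overnight (~16 h, 37 °C) at 1,500 cells/well, were loaded with Ca8 no-wash dye plus quencher for 45-90 min at room temperature. Compounds were pinned during FDSS kinetic reading; agonist 54-4 at EC80 (4 uM final) then added.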
Vif-APOBEC3G blk: qHTS for Inhibitors of Vif-A3G Interactions: qHTS; DNA dC->dU-editing enzyme APOBEC-3G (Homo sapiens), Q9HC16; HeLa A3G-eYFP + Vif (tagged APOBEC3G with the HIV-1 protein that degrades it), YFP fluorescence, overnight; Potency, µM (series often up to 46.1 µM), inactives show at the top dose activity, negative = active, usual class: inhibitors; actives 0.076% (n = 410,000); AID 602310, 2012; further: potency means the concentration at half of the fitted maximal effect; on the % scale 0 is the no-effect control and ±100 the full control effect; nearly all actives have a fitted effect of over 60% in size
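Read-out is eYFP fluorescence (Ex 488/Em 500-530) from Vif-expressing HeLa A3G-eYFP cells; more signal means A3G escaped Vif-mediated degradation. Cells plated overnight, compound pinned in, incubated overnight at 37 deg C.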
Glioma ERSR ind: qHTS for Inducers of the Endoplasmic Reticulum Stress Response (ERSR) in Human Glioma: qHTS | actives 0.02% (n = 420,000) | U87-MG GRP78 promoter luciferase reporter, 16 h | Potency, µM, inactives show top-dose activation, most hits filed as activators; further: potency means the concentration at half of the fitted maximal effect; series mostly up to about 76 µM; % of control where 0% means no effect; nearly all actives have a fitted effect of over 35% in size
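ERSR induction read as luciferase luminescence (Bright-Glo, 10 min at room temperature) in stably transfected human U87-MG glioma cells exposed to compounds for 16 h, using GRP78 as sensor.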
TRPML1 ag: qHTS for Agonists of the Human Mucolipin Transient Receptor Potential 1 (TRPML1); activation, % (concentration not given with the values); TRPML1-expressing cells, Ca2+ dye fluorescence, FDSS; actives 0.12% (n = 410,000); Mucolipin-1 (Homo sapiens), Q9GZU1; in the data active means activation above about 50%; inconclusive means mostly about 30% to 49%; further: 0% is about no effect
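In this qHTS format, compounds were pin-transferred onto Ca8-dye-loaded TRPML1-DL cells induced with Tet overnight, and intracellular Ca2+ fluorescence was recorded kinetically for 110 s after a 10 s baseline. A subsequent 4uM final 54-4 (EC80) addition followed by a second 110 s read served as the antagonist phase.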
Vif-APOBEC3F blk: qHTS for Inhibitors of Vif-A3F Interactions: qHTS. HeLa A3F-eYFP + Vif (tagged APOBEC3F with the HIV-1 protein that degrades it), YFP fluorescence increase. Potency, µM (doses to about 46.1 µM), inactives show at the top dose activity, negative = active. actives 0.2% (n = 390,000); further: potency means the concentration at half of the fitted maximal effect; % of control where 0% means no effect; nearly all actives have a fitted effect of over 65% in size
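HeLa cells stably expressing A3F-eYFP plus Vif, plated and incubated overnight at 37 deg C, then exposed to compounds overnight at 37 deg C. Blocked degradation read as raised yellow fluorescence (Ex 488/Em 500-530).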
Starred values were filed as active, the others as inactive; ? = inconclusive; / = not tested or not shown; ! = a repeat was not active. Unless noted, the call rests on the fitted dose curve; in most records, active means well fitted curve in the direction sought with a large enough effect; inconclusive means small, poorly fitted or top-dose-only effect, or another doubt; inactive means no such curve, though single readings can be large; an effect the other way counts as inactive or inconclusive.

SMILES	ALOX12 inh	TRPML1 inh	Vif-APOBEC3G blk	Glioma ERSR ind	TRPML1 ag	Vif-APOBEC3F blk
CCOc1ccc(OCC)c(NC(=O)c2nnn(CC(=O)Nc3c(C)cc(C)cc3C)c2N)c1	5%	/	/	/	/	/
CC(C)(C)NC(=O)COC(=O)c1ccc2ccccc2n1	-26%	/	/	/	/	/
S=C1NC(c2cccs2)=CC(c2ccc(Br)cc2)N1 (stereo not drawn)	40µM*	8	-4%	-3%	0	-25%
COc1ccc2ccccc2c1C1CC(=O)N2CN(C3CCCCC3)CSC2=C1C#N (stereo not drawn)	18µM*	-3	4%	-2%	1	-5%
Cc1cc2oc3ccc(NCCCn4ccnc4)cc3c(=O)c2cc1C	1%	20	?	-11%	7	22µM*
Clc1ccc(C2Nc3cccc4cccc(c34)N2)cc1	4.5µM*	4	-8%	2%	0	23%
N#Cc1ccccc1OCC(=O)Nc1nc(-c2ccccn2)cs1	35µM*	-8	-5%	1%	0	-8%
O=C(CSc1nc2ccccc2n1CCc1ccccc1)c1ccc(O)c(O)c1	25µM*	4	-6%	1%	3	7%
CC(=O)Nc1ccc(-c2csc(Nc3ccc(S(N)(=O)=O)cc3)n2)cc1	-8%	-8	1%	-4%	-1	-1%
CSc1ccccc1C(=O)Nc1ncn[nH]1	11µM*	-11	-1%	-1%	-1	-19%
Cc1c(/C=C(/C#N)c2ccccn2)cc(C#N)n1C	35µM*	/	/	/	/	/
O=S(=O)(Nc1nc2ccccc2nc1Nc1ccc(F)cc1)c1ccc(F)cc1	50%	/	/	/	/	/
Cc1cccc(NC(=S)NN=C2CCCC2)c1C	28µM*	/	/	/	/	/
Cc1cccc(NC(=S)NCCc2ccccc2)n1	20µM*	7	-3%	5%	2	?
CN(Cc1ccccc1)C(=O)N1CCN(C(=O)c2cc(-c3cccc(Cl)c3)n[nH]2)CC1	-5%	/	/	/	/	/
Cc1cccc(-n2nnnc2C2(Nc3ccccc3C)CCCCC2)c1	-4%	/	/	/	/	/
COc1ccc(S(=O)(=O)N2CCN(Cc3cc(OC)c(OC)c(OC)c3)CC2)cc1	0.71µM*	-5	-2%	-2%	0	-6%
C[C@@H]1CN([C@@H](C)CO)S(=O)(=O)c2ccc(C#CC3CCCCC3)cc2O[C@@H]1CN(C)Cc1cccnc1	14µM*	41	-8%	-8%	0	-2%
N#C/C(=C/c1ccc(O)c(O)c1)C(=O)NCc1ccc(Cl)cc1	25µM*	0	-18%	12%	0	?
CCN(CC)CCNC(=S)NC(=O)c1cn(-c2ccccc2)nc1-c1ccc(OC)cc1	45µM*	-4	1%	-4%	1	?
O=C(Nc1ccccc1-c1nc2ccccc2[nH]1)c1ccc(N2C(=O)CCC2=O)cc1	-7%	-7	?	-5%	3	11µM*
O=C(Nc1ccc(Cl)cc1C(F)(F)F)c1cccc(I)c1	-4%	/	/	/	/	/
CCc1ccc(/C=N/NC(=S)NCCc2ccccc2)cc1	22µM*	26	-5%	-6%	4	-4%
N#Cc1ccc(OCC(=O)c2ccc3c(c2)OCCO3)cc1	-8%	/	/	/	/	/
Cc1cc(=O)oc2cc(Br)ccc12	-45%	/	/	/	/	/
SMILES	ALOX12 inh	TRPML1 inh	Vif-APOBEC3G blk	Glioma ERSR ind	TRPML1 ag	Vif-APOBEC3F blk
CCN(CC)c1ccc(SS(=O)(=O)O)cc1	25µM*!	-3	1%	-6%	0	-3%
O=[N+]([O-])c1ccc(N=Nc2ccc(O)cc2O)cc1	?	-16	2%	-7%	0	-18%
Cc1ccc(C(=O)NC2CC2)cc1NC(=O)c1ccc(C)c(S(=O)(=O)N2CCCCC2)c1	44%	/	/	/	/	/
COc1cc2c(cc1OC)CN(C(=O)/C=C/c1ccc([N+](=O)[O-])cc1)CC2	14µM*	52	-1%	-4%	1	2%
N#Cc1cccc(NC(=O)c2ccccc2Oc2ccccc2)c1	3%	/	/	/	/	/
CCn1c(O)c(/C=N/N=C/c2ccc(OC)cc2)c2cc(C3=NNC(=O)CC3)ccc21	-8%	11	?	1%	1	4.5µM*
Oc1ccc(/C=N/n2c(-c3ccccc3)n[nH]c2=S)cc1Br	32µM*	/	-19%	6%	/	0%
CCCCn1nc(C(=O)Nc2cccc(OC)c2)c2ccccc2c1=O	4%	/	/	/	/	/
O=C1NCc2ccccc2CC12CCN(Cc1ccc([N+](=O)[O-])cc1)C2 (stereo not drawn)	50µM*	/	/	/	/	/
COc1ccccc1NC(=O)c1cc(=O)c2ccccc2o1	7%	/	/	/	/	/
Cc1cc(C)cc(NC(=O)/C=C/c2ccc([N+](=O)[O-])s2)c1	-26%	0	?	-3%	0	11µM*
Cc1ccc(C(=O)n2nc(-c3ccco3)nc2NCc2cccs2)cc1	6%	9	-3%	5%	-1	0%
CC(=O)N1CCN(c2nc(-c3ccco3)c3c(c2C#N)CC(C)(C)SC3)CC1	35µM*!	-4	0%	-7%	-1	2%
CCS(=O)(=O)N1CCN(C(C)CCc2ccccc2)CC1 (stereo not drawn)	?	11	2%	-5%	1	2%
CCC(=O)N(C)/C=C1\Sc2ccccc2C1=O	?	-17	2%	-9%	0	0%
Cc1ccc2c(CSc3nnc(NCC(C)C)s3)cc(=O)oc2c1	18µM*	/	/	/	/	/
Cc1ccc(S(=O)(=O)Nc2ccc(S(=O)(=O)Nc3ccccc3)cc2[N+](=O)[O-])cc1	25µM*	/	/	/	/	/
CCCCc1c(-c2ccccc2OC)ncn1Cc1ccccc1C	28µM*	/	/	/	/	/
CCc1cc(=O)oc2cc(OCC(=O)NCCC#N)ccc12	14%	/	/	/	/	/
O=C(CCCc1nc2ccccc2s1)NC1CCSc2c(F)cccc21 (stereo not drawn)	9%	/	/	/	/	/
COc1ccc(NC(=O)c2cc(-c3ccc[nH]3)n[nH]2)cc1F	-15%	/	/	/	/	/
CCc1sc(C(=O)NCc2ccccc2OC)cc1C	-2%	/	/	/	/	/
